# From PubChem BioAssay (NCATS)
# Where “and” joins values, the source holds several entries; their conditions need not be identical. Equal entries are not always repeated. Inconclusive results are not listed. Where a call stands in place of a potency, no number is given. Calls of active or inactive are those of the source. Unless noted, the call rests on the fitted dose curve; in most records, active means well fitted curve in the direction sought with a large enough effect; inconclusive means small, poorly fitted or top-dose-only effect, or another doubt; inactive means no such curve, though single readings can be large; an effect the other way counts as inactive or inconclusive.
# Experiments:
# [1] = qHTS for differential inhibitors of proliferation of Plasmodium falciparum line 7G8 (AID 1815);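 further: parasite growth measured after three days of incubation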; further: potency means the concentration at half of the fitted maximal effect
# [2] = qHTS for differential inhibitors of proliferation of Plasmodium falciparum line Dd2 (AID 1882); conditions: Potency: Plasmodium falciparum Dd2 proliferation inhibition; further: nearly all actives have a fitted effect of over 65% in size; further: potency means the concentration at half of the fitted maximal effect
# How it was run: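 RBC culture, 0.3% parasitemia / 2.5% Hct final; cpd added by pin tool in DMSO; 72 h, 37 C, 5% CO2; lysis buffer + SYBR Green I, o/n RT dark; FI 485/535; norm. to artemisinin 0.29 uM and DMSO.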
# [3] = target: Estrogen receptor (Homo sapiens) (UniProt P03372); test: qHTS assay for small molecule agonists of estrogen receptor alpha signaling (AID 588514; calls by dose curve; further: nearly all actives have a fitted effect of over 70% in size; further: potency means the concentration at half of the fitted maximal effect)
# Estrogen receptor (Homo sapiens), sequence (P03372 whole entry, looked up): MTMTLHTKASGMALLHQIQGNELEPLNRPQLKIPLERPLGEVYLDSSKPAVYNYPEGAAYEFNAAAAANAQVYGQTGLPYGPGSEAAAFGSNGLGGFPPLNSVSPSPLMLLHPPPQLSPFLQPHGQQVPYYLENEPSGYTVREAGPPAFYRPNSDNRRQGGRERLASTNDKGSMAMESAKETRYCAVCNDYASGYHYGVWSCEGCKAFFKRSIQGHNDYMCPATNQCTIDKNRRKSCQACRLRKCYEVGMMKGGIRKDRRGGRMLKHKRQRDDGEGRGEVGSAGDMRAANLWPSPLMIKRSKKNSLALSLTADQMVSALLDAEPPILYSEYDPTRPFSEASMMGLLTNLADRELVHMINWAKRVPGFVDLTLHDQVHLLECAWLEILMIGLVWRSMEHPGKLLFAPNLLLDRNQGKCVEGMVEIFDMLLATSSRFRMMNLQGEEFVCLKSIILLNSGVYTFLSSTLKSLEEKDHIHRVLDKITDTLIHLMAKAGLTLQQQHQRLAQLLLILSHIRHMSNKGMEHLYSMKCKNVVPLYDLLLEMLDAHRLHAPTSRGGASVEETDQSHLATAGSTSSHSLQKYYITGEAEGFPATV
# How it was run: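 Fluorescence from CCF4 cleavage reports ER-alpha-driven beta-lactamase expression in HEK 293 cells treated 18 hrs at 37 C. Data normalized to 17-beta-estradiol (20 nM) and DMSO, fitted to Hill equation.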
# [4] = VSVG counterscreen qHTS to identify inhibitors of SARS-CoV-2 cell entry (AID 1645847; calls by dose curve; further: potency means the concentration at half of the fitted maximal effect; nearly all actives have a fitted effect of over 65% in size)
# How it was run: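 HEK293-ACE2 cells (Expi293F, human ACE2) pretreated 1 h with compound, then infected with MLV-based VSV-G pseudotyped particles for 48 h at 37 C; luciferase luminescence normalized to VSV-G PP and bald PP wells.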
# [5] = target: Cytochrome P450 3A4 (Homo sapiens) (UniProt P08684); test: qHTS Assay for Inhibitors and Substrates of Cytochrome P450 3A4 (AID 884); further: nearly all actives have a fitted effect of over 50% in size; further: potency means the concentration at half of the fitted maximal effect
# Cytochrome P450 3A4 (Homo sapiens), sequence (P08684 whole entry, looked up): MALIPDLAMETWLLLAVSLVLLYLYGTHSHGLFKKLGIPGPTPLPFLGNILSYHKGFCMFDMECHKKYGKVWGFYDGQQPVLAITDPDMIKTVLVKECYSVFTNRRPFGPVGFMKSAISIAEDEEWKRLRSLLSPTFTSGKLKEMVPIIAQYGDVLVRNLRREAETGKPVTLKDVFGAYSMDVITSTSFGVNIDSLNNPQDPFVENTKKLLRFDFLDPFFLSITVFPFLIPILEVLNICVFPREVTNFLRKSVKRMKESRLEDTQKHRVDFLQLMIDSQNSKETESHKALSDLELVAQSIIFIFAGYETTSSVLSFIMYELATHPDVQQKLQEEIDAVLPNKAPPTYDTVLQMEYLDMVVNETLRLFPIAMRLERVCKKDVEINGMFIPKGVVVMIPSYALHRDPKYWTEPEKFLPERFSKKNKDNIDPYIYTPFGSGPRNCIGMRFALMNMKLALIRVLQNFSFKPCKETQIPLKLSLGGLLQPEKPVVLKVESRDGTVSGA
# How it was run: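 Luminescent readout of luciferin produced by CYP3A4 (20 nM) dealkylation of Luciferin-PPXE, 25 uM (its KM). NADPH-driven reaction ran 60 min at RT after 10 min compound preincubation; data scaled to 57 uM ketoconazole as 100% inhibition.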
# [6] = qHTS for Activators of Parkin Expression: LOPAC Validation Assay (FLuc Reporter) (AID 720573)
# How it was run: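 Neuronal cell line stably expressing FLuc/NLuc coincidence reporter under the Parkin promoter, 1,500 cells/well, dosed 24 h after seeding in 7-point series for 24 h at 37 C. FLuc luminescence read; normalized to DMSO and positive control (100%).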
# [7] = target: Estrogen receptor (Homo sapiens) (UniProt P03372); test: qHTS assay for small molecule antagonists of estrogen receptor alpha signaling (AID 588513; active means well fitted curve in the direction sought with a large enough effect in the signal ratio, with a control signal flat, not every such curve was filed as active; the % refers to the signal ratio)
# How it was run: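 ER-alpha-UAS-bla GripTite HEK 293 cells in 2% charcoal/dextran-treated FBS medium; compounds titrated (1:2, duplicate), then stimulated with 0.5 nM 17-beta-estradiol for 18 h at 37C. CCF4 beta-lactamase fluorescence; Hill-fit IC50 and efficacy.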
# [8] = target: Bile acid receptor (Homo sapiens) (UniProt Q96RI1); test: qHTS assay for small molecule antagonists of farnesoid X receptor signaling (AID 588526; calls by dose curve)
# Bile acid receptor (Homo sapiens), sequence (Q96RI1 whole entry, looked up): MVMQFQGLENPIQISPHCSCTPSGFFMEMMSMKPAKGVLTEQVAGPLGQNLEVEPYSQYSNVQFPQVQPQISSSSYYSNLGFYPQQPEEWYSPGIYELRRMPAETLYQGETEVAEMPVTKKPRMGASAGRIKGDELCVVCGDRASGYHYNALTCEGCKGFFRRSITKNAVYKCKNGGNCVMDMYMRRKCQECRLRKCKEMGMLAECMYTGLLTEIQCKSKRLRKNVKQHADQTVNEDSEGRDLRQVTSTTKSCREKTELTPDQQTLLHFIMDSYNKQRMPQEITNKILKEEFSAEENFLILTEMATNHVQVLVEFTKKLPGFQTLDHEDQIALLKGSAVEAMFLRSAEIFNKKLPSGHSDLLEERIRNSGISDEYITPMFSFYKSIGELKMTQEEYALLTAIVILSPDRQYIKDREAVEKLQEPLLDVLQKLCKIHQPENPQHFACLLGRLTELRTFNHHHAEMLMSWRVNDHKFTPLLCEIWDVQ
# How it was run: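 Beta-lactamase reporter antagonist mode: HEK293T FXR-UAS-bla cells, titrated compound, CDCA stimulation, 16 h 37 C, CCF4 dye 2 h RT. Data normalized to CDCA 50 uM and DMSO; Hill-fit IC50.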
# [9] = target: Glucocorticoid receptor (Homo sapiens) (UniProt P04150); test: qHTS assay for small molecule agonists of glucocorticoid receptor signaling (AID 588532; active means well fitted curve in the direction sought with a large enough effect in the signal ratio, with a control signal flat; the % refers to the signal ratio); conditions: HeLa MMTV-bla, beta-lactamase ratio, agonist, 18 h; stronger effect = higher value; percent of dexamethasone control, DMSO zero
# Glucocorticoid receptor (Homo sapiens), sequence (P04150 whole entry, looked up): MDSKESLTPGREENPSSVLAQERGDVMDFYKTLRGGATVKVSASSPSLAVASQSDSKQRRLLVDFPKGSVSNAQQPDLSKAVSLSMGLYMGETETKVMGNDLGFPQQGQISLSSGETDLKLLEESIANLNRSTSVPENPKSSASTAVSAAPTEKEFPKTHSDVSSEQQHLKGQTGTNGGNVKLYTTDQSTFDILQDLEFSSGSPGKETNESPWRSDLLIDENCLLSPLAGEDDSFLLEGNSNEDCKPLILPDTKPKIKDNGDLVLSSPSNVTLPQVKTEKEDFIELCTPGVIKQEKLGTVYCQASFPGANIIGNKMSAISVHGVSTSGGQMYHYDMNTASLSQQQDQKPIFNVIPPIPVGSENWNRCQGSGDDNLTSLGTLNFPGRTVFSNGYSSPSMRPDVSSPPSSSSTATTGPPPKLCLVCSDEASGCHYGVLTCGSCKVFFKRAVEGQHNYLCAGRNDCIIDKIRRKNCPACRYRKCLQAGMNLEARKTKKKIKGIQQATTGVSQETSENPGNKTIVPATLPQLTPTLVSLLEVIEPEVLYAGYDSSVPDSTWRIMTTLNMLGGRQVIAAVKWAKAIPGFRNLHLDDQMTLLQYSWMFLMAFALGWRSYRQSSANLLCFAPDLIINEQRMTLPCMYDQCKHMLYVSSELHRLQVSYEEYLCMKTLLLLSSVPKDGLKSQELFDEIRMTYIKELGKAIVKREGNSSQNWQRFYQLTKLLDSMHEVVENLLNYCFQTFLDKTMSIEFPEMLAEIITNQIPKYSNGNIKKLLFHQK
# How it was run: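 Agonist-mode qHTS: GRE-driven beta-lactamase in HeLa cells exposed 18 h to titrated compounds (up to 92 uM), then CCF4 ratio read after 2 h at RT; Hill-fitted EC50, efficacy relative to 0.1 uM dexamethasone.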
# [10] = qHTS assay for small molecule agonists of retinoid X receptor alpha signaling (AID 588544; calls by dose curve); conditions: HEK293T RXRa-UAS-bla, beta-lactamase reporter, 18 h; 530 nm emission
# [11] = target: Retinoic acid receptor RXR-alpha (Homo sapiens) (UniProt P19793); test: as above
# Retinoic acid receptor RXR-alpha (Homo sapiens), sequence (P19793 whole entry, looked up): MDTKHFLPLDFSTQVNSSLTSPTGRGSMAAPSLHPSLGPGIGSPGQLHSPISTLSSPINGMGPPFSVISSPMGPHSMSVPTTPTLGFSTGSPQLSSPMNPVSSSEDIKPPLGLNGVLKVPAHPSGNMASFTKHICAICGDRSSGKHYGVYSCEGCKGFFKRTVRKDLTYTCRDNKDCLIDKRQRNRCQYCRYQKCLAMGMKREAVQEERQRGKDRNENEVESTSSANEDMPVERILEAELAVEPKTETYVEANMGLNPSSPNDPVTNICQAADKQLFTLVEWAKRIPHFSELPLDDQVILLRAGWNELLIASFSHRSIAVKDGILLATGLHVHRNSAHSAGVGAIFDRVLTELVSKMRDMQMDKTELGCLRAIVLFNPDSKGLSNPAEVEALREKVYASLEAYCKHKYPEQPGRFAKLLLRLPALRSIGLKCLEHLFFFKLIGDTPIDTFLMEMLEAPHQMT
# [12] = target: Nuclear receptor subfamily 1 group I member 2 (Rattus norvegicus) (UniProt Q9R1A7); test: qHTS assay for small molecule activators of the rat pregnane X receptor (rPXR) signaling pathway (AID 651751; call rule not given here); conditions: rPXR reporter cells, luciferase (One-Glo), 24 h
# Nuclear receptor subfamily 1 group I member 2 (Rattus norvegicus), sequence (Q9R1A7 whole entry, looked up): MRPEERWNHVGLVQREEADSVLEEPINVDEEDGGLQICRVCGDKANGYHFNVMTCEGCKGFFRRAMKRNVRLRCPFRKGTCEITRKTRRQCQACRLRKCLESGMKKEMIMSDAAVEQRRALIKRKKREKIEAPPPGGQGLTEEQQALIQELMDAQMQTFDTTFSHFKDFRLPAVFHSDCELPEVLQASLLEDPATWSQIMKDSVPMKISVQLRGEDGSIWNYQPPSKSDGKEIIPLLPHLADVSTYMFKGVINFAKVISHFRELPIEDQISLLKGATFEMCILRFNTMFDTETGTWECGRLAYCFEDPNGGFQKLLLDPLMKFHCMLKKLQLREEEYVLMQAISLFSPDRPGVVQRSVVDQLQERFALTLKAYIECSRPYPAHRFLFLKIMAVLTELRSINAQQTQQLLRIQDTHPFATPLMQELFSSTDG
# [13] = qHTS assay for small molecule activators of the human pregnane X receptor (PXR) signaling pathway (AID 720659; call rule not given here)
# [14] = target: Ferritin light chain (Equus caballus) (UniProt P02791); test: qHTS Validation Assay for Identification of Novel General Anesthetics (AID 2323); further: series mostly up to about 77 µM
# Ferritin light chain (Equus caballus), sequence (P02791 2-175 limits assumed): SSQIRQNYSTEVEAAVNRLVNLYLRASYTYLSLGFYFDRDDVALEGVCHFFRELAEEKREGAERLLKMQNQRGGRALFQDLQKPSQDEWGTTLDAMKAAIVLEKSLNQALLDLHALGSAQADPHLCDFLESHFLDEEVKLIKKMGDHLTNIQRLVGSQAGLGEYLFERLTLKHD
# How it was run: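 Horse-spleen apoferritin (10 uM) in PBS with 50% saturated 1-aminoanthracene; compounds pin-transferred, 10 min at room temperature. Fluorescence read at 380/535 nm, normalized to free 1-AMA and 1-AMA/apoferritin values; four-parameter Hill fit.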
# [15] = Cell Viability - LYMP2-012 (AID 982);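 further: cellular ATP by luciferase luminescence where a drop means cytotoxicity; cells exposed to compound for one day before reading; nearly all actives have a fitted effect of over 55% in size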
# [16] = Cell Viability - LYMP2-018 (AID 985); further: nearly all actives have a fitted effect of over 50% in size
# How it was run: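 In this qHTS viability assay, cells are treated for 24 hr and cellular ATP is quantified by luciferase-based luminescence, with tetraoctylammonium bromide as positive control.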
# [17] = Cell Viability - LYMP2-020 (AID 986);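 further: series mostly up to about 92 µM; cells exposed to compound for 24 h at 37 °C; nearly all actives have a fitted effect of over 55% in size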
# How it was run: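 Cells at 2500 per well receive a 24 hr compound exposure at 37 C. Viability is measured as ATP-dependent luciferase luminescence, with AC50 modeled from qHTS concentration-response curves.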
# [18] = target: Vitamin D3 receptor (Homo sapiens) (UniProt P11473); test: qHTS assay for small molecule antagonists of vitamin D receptor signaling (AID 588541; calls by dose curve;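 further: receptor activated by calcitriol during compound treatment; series mostly up to about 77 µM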)
# Vitamin D3 receptor (Homo sapiens), sequence (P11473 whole entry, looked up): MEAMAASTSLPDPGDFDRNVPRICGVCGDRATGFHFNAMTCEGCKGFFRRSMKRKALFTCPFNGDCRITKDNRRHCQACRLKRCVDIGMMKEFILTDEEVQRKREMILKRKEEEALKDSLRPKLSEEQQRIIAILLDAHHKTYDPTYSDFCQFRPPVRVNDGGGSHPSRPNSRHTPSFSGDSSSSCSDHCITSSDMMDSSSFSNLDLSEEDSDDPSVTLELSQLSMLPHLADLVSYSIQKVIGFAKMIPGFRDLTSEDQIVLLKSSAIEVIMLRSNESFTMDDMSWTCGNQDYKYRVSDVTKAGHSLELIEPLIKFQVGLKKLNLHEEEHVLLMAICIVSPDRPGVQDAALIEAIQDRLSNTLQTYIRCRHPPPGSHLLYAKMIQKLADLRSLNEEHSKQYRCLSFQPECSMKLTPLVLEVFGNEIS
# How it was run: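 Antagonist-mode beta-lactamase reporter assay: HEK293T VDR-UAS-bla cells were exposed to titrated compound alongside 1-alpha,25-dihydroxyvitamin D3 at 3 nM final for 16 h. Values were normalized to the 50 nM agonist control and DMSO basal, with IC50 and efficacy from Hill equation fits.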
# [19] = target: Vitamin D3 receptor (Homo sapiens) (UniProt P11473); test: qHTS assay for small molecule agonists of vitamin D receptor signaling (AID 588543; calls by dose curve)
# How it was run: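 VDR-UAS-bla HEK293T cells, 2000/well, 2% charcoal-stripped FBS; compound titration 16 h at 37 C; CCF4 beta-lactamase ratio read. Normalized to 50 nM 1-alpha,25-dihydroxyvitamin D3 (100%) and DMSO; Hill fit gives EC50, efficacy.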
# [20] = qHTS assay for small molecule activators of the nuclear factor-kappa B (NF-kB) signaling pathway (AID 651749; active means well fitted activation curve with a large enough effect in the signal ratio; the % refers to the signal ratio; further: series mostly up to about 77 µM); conditions: NF-kB-bla ME-180 cells, beta-lactamase FRET ratio, 16 h; activation: stronger effect = higher value
# How it was run: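 FRET-based beta-lactamase detection in ME-180 cells reports NF-kB response-element-driven transcription following overnight (16 hr) compound treatment.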
smiles,measurement,setting,value
CN1C2CCC1CC(OC(=O)C(CO)c1ccccc1)C2 (configuration not stated),Potency,[1],inactive
same,Potency,[2],inactive
O=C1c2cccc(O)c2C(=O)c2c(O)cc(CO)cc21,Potency,[3],20 µM (active)
Cc1cnc(CNC(=O)c2c(=O)c3ccc(N4CCCN(C)CC4)nc3n3c2sc2ccccc23)cn1,Potency,[4],3.12 µM (active)
Oc1ccc(-c2nc(-c3ccc(F)cc3)c(-c3ccncc3)[nH]2)cc1,Potency,[5],1 µM (active)
same,Potency,[4],3.04 µM (active)
Cc1ccccc1C(=O)c1ccc(Nc2ccc(Br)cc2N)cc1Cl,Potency,[4],24.1 µM (active)
CC(C)NC[C@H](O)COc1cccc2[nH]ccc12,outcome,[6],inactive
N#C/C(=C\c1ccc(O)c(O)c1)C(=O)NCCCNC(=O)/C(C#N)=C/c1ccc(O)c(O)c1,Potency,[1],2.82 µM (active)
same,Potency,[2],3.16 µM (active)
CC(C)COC(=O)c1ccccc1C(=O)OCC(C)C,Potency,[5],inactive
same,Potency,[7],inactive
same,Potency,[3],inactive
same,Potency,[8],inactive
same,activation,[9],-1.08% (inactive)
same,max response,[10],-12.5%
same,outcome,[11],inactive
same,max response,[12],-3.74% (inactive)
same,outcome,[13],inactive
CCCCCCCCCC[Si](C)(C)CCC(=O)NC(Cc1ccc(C)cc1)c1ccccc1 (configuration not stated),Potency,[1],3.55 µM (active)
same,Potency,[2],5.01 µM (active)
same,outcome,[14],inactive
Oc1ccccc1O,outcome,[6],inactive
Nc1nc(N)c2nc(CNc3ccc(C(=O)NC(CCC(=O)O)C(=O)O)cc3)cnc2n1 (configuration not stated),outcome,[14],inactive
Oc1ccccc1Cl,outcome,[15],inactive
same,outcome,[16],inactive
same,outcome,[17],inactive
same,outcome,[18],inactive
same,Potency,[19],inactive
same,max response,[10],8.5%
same,outcome,[11],inactive
same,activation,[20],-1.13% (inactive)
same,max response,[12],0.452% (inactive)
same,outcome,[13],inactive
COC1=CC(=O)OC(CCc2ccc3c(c2)OCO3)C1 (configuration not stated),Potency,[7],inactive
same,Potency,[8],inactive
same,activation,[9],3.34% (inactive)
same,activation,[20],-0.795% (inactive)
CCOC(=O)c1ccccc1N,outcome,[15],inactive
same,outcome,[16],inactive
same,outcome,[17],inactive
same,Potency,[7],inactive
same,Potency,[3],inactive
same,Potency,[8],inactive
same,activation,[9],0.622% (inactive)
same,outcome,[18],inactive
same,Potency,[19],inactive
same,max response,[10],-10.9%
same,outcome,[11],inactive
same,max response,[12],-1.87% (inactive)
same,outcome,[13],inactive
Nc1nc2ccc(Cl)cc2c2nc(-c3ccco3)nn12,outcome,[14],inactive
CN1[C@@H](CC(=O)c2ccccc2)CCC[C@H]1C[C@H](O)c1ccccc1,Potency,[1],6.31 µM (active)
same,Potency,[2],8.91 µM (active)
O=c1oc(Cl)c(Cl)c2ccccc12,outcome,[6],inactive
c1ccc(Nc2ccc3ccccc3c2)cc1,outcome,[15],inactive
same,outcome,[16],inactive
same,outcome,[17],inactive
same,Potency,[7],inactive
same,Potency,[8],inactive
same,activation,[9],-2.76% (inactive) and -2.2% (inactive)
same,activation,[20],0.513% (inactive) and 2.05% (inactive)
Brc1c(Br)c(Br)c2n[nH]nc2c1Br,Potency,[5],3.16 µM (active)
CC(=O)/C=C/c1ccccc1,Potency,[5],inactive
same,outcome,[15],inactive
same,outcome,[16],inactive
same,outcome,[17],inactive
same,outcome,[18],inactive
same,Potency,[19],inactive
same,max response,[10],-2.3%
same,outcome,[11],inactive
same,activation,[20],-1.47% (inactive)
same,max response,[12],-0.846% (inactive)
same,outcome,[13],inactive
COc1ccc2c(c1)CCC1C2CC[C@@]2(C)C1CC[C@@H]2NCCCCCCN1C(=O)C=CC1=O (some centres not stated),outcome,[6],inactive
c1ccc2c(c1)-c1cccc3cccc-2c13,outcome,[15],inactive
same,outcome,[16],inactive
same,outcome,[17],inactive
same,outcome,[18],inactive
same,Potency,[19],inactive
same,activation,[20],0.379% (inactive)
Nc1nc2[nH]c(=O)cnc2c(=O)[nH]1,outcome,[14],inactive
